The record followed here is PubChem BioAssay (NCI).

The panel holds about 79,000 compounds, 15% with a hit somewhere; the sample as a whole holds those more often. Unmarked numbers belong to inactive results. The source made the active and inactive calls. Cut-off read from the data, not from the text of the source: active = growth inhibition above about 70%; inactive = the rest.

A short description of experiment [1]: NCI Yeast Anticancer Drug Screen. Data for the rad50 strain (AID 155).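 Note: 0% = growth of vehicle-only cultures of the same strain.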 The following applies: S. cerevisiae rad50 strain growth inhibition, hits give high values. A digest of the protocol:
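Relative growth inhibition (compound vs vehicle) was measured in yeast with a defined repair-gene alteration.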

The nature of experiment [2]: NCI Yeast Anticancer Drug Screen. Data for the mec2-1 strain (AID 157). Particulars: S. cerevisiae mec2-1 strain, hits give high values. Put shortly: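 Using mec2-1 yeast: add compound, measure growth, express inhibition versus vehicle-treated cultures.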
Experiment [3] is described as follows: NCI Yeast Anticancer Drug Screen. Data for the sgs1 mgt1 strain (AID 161).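 Note: 0% = growth of cultures given vehicle only.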 Particulars: S. cerevisiae sgs1 mgt1 strain, hits give high values. A digest of the protocol:
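Percent growth inhibition was derived by comparing compound-exposed mutant yeast with vehicle-exposed cultures. The strain carries alterations in DNA damage repair.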

The nature of experiment [4]: NCI Yeast Anticancer Drug Screen. Data for the cln2 rad14 strain (AID 165).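 Note: 0% = growth equal to vehicle treated cultures.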 Particulars: S. cerevisiae cln2 rad14 strain, hits give high values. A digest of the protocol: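 Yeast strain cln2 rad14, bearing defects in cell cycle control and DNA repair, serves as the test system; values reflect growth inhibition compared with vehicle.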
The nature of experiment [5]: NCI Yeast Anticancer Drug Screen. Data for the bub3 strain (AID 167). The following applies: S. cerevisiae bub3 mutant strain, hits give high values. Put shortly:
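Screening used yeast with an engineered genetic alteration affecting cell cycle control. Compound-exposed cultures were compared with vehicle cultures, and reduced growth was taken as inhibition.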

The nature of experiment [6]: NCI Yeast Anticancer Drug Screen. Data for the mlh1 rad18 strain (AID 175). Particulars: S. cerevisiae mlh1 rad18 strain growth inhibition, hits give high values. A digest of the protocol: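 Steps: expose repair-defective yeast to compound; measure growth; express inhibition against vehicle-treated controls.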
[7] abbreviates: at 5.0 µM (retest, dose inferred, filed as 0.5).
The mark [8] stands for this setting: at 50.0 µM (retest, dose inferred, filed as 5.0).

For the compound `Cc1ccc(C(CN(C)C)C(=O)c2ccccc2)cc1C` (stereo not given), the growth inhibition was -4% in experiment [1] (setting [7]); 97% (active) in experiment [1] (setting [8]); 4.8% in experiment [1] (at 50.0 µM); -2% in experiment [2] (setting [7]); 97% (active) in experiment [2] (setting [8]); 3.35% in experiment [2] (at 50.0 µM). For the same compound, the growth inhibition in experiment [3] (setting [7]) was -4%; in experiment [3] (setting [8]), 93% (active); in experiment [3] (at 50.0 µM), 36.3%; in experiment [4] (setting [7]), -3%; in experiment [4] (setting [8]) it was 42%; in experiment [4] (at 50.0 µM) it was -23.6%. Moreover, the growth inhibition in experiment [5] (setting [7]) is -2%; in experiment [5] (setting [8]), 97% (active); in experiment [5] (at 50.0 µM), 69.4%; in experiment [6] (setting [7]) it was -6%; in experiment [6] (setting [8]), 98% (active); in experiment [6] (at 50.0 µM) it was 27.4%.
In the case of `O=C(O)c1ccc([N+](=O)[O-])cc1.[Ag]`, the growth inhibition in experiment [1] (setting [7]) is 99% (active); in experiment [1] (setting [8]), 99% (active); in experiment [1] (at 50.0 µM), 98.8% (active); in experiment [2] (setting [7]), 100% (active); in experiment [2] (setting [8]), 99% (active); in experiment [2] (at 50.0 µM), 99.3% (active). For the same compound, the growth inhibition was 99% (active) in experiment [3] (setting [7]); 99% (active) in experiment [3] (setting [8]); 99.5% (active) in experiment [3] (at 50.0 µM); 99% (active) in experiment [4] (setting [7]); 99% (active) in experiment [4] (setting [8]); 98.9% (active) in experiment [4] (at 50.0 µM). Besides, the growth inhibition in experiment [5] (setting [7]) was 99% (active); in experiment [5] (setting [8]) it was 99% (active); in experiment [5] (at 50.0 µM), 99.2% (active); in experiment [6] (setting [7]), 99% (active); in experiment [6] (setting [8]) it was 99% (active); in experiment [6] (at 50.0 µM), 99.2% (active).
Consider `O/N=C1\c2ccccc2-c2ccc(Cl)cc21`, for which the growth inhibition in experiment [1] (setting [7]) is 6%; in experiment [1] (setting [8]), 35%; in experiment [1] (at 50.0 µM), 60.5%; in experiment [2] (setting [7]) it was -5%; in experiment [2] (setting [8]) it was 34%; in experiment [2] (at 50.0 µM), 50.5%. Also, the growth inhibition in experiment [3] (setting [7]) was 3%; in experiment [3] (setting [8]), 60%; in experiment [3] (at 50.0 µM) it was 87.4% (active); in experiment [4] (setting [7]) it was -4%; in experiment [4] (setting [8]), 27%; in experiment [4] (at 50.0 µM), 41.4%. The growth inhibition in experiment [5] (setting [7]) is -4%; in experiment [5] (setting [8]), 28%; in experiment [5] (at 50.0 µM), 74.3% (active); in experiment [6] (setting [7]), 8%; in experiment [6] (setting [8]), 36%; in experiment [6] (at 50.0 µM), 79% (active).
`Cc1c[n+](CC(=O)c2ccc(I)cc2)c(C)s1`: the growth inhibition was 0% in experiment [1] (setting [7]); 13% in experiment [1] (setting [8]); -16.2% in experiment [1] (at 50.0 µM); -1% in experiment [2] (setting [7]); 2% in experiment [2] (setting [8]); 4.1% in experiment [2] (at 50.0 µM). Further, the growth inhibition in experiment [3] (setting [7]) is -1%; in experiment [3] (setting [8]), 12%; in experiment [3] (at 50.0 µM) it was -2.85%; in experiment [4] (setting [7]) it was -4%; in experiment [4] (setting [8]) it was -5%; in experiment [4] (at 50.0 µM), 46.3%. The growth inhibition in experiment [5] (setting [7]) was -2%; in experiment [5] (setting [8]), 9%; in experiment [5] (at 50.0 µM), 1.7%; in experiment [6] (setting [7]) it was -2%; in experiment [6] (setting [8]), -2%; in experiment [6] (at 50.0 µM), 16.8%.
Turning to `C/C([O-])=C1\Cc2ccccc2C1=O.C/C([O-])=C1\Cc2ccccc2C1=O.CC[O-].CC[O-].[Ti+4]`, the growth inhibition in experiment [1] (setting [7]) was 25%; in experiment [1] (setting [8]) it was 25%; in experiment [1] (at 50.0 µM) it was 89% (active); in experiment [2] (setting [7]), 17%; in experiment [2] (setting [8]) it was 17%; in experiment [2] (at 50.0 µM), 89.4% (active). Further, the growth inhibition in experiment [3] (setting [7]) was 4%; in experiment [3] (setting [8]) it was 4%; in experiment [3] (at 50.0 µM), 91.5% (active); in experiment [4] (setting [7]), 4%; in experiment [4] (setting [8]) it was 4%; in experiment [4] (at 50.0 µM) it was 81% (active). The growth inhibition is 4% in experiment [5] (setting [7]); 4% in experiment [5] (setting [8]); 88.6% (active) in experiment [5] (at 50.0 µM); 20% in experiment [6] (setting [7]); 20% in experiment [6] (setting [8]); 90.7% (active) in experiment [6] (at 50.0 µM).
As to `COc1cc(C(c2cc3c(cc2OC(C)=O)OCO3)C(C)C(C)=O)cc(OC)c1OC` (stereo not given), the growth inhibition in experiment [1] (setting [7]) is 3%; in experiment [1] (setting [8]) it was 84% (active); in experiment [1] (at 50.0 µM) it was -8.35%; in experiment [2] (setting [7]), 4%; in experiment [2] (setting [8]), 66%; in experiment [2] (at 50.0 µM) it was 13.8%. In addition, the growth inhibition in experiment [3] (setting [7]) is 5%; in experiment [3] (setting [8]) it was 95% (active); in experiment [3] (at 50.0 µM), 0.1%; in experiment [4] (setting [7]), 7%; in experiment [4] (setting [8]), 49%; in experiment [4] (at 50.0 µM), 51.2%. Moreover, the growth inhibition in experiment [5] (setting [7]) is 1%; in experiment [5] (setting [8]), 40%; in experiment [5] (at 50.0 µM) it was -1.75%; in experiment [6] (setting [7]), 1%; in experiment [6] (setting [8]) it was 38%; in experiment [6] (at 50.0 µM), 29.1%.
With `CCC(=O)C(CC)(c1ccc(OC(C)=O)cc1)c1ccc(OC(C)=O)cc1`, the growth inhibition is 13% in experiment [1] (setting [7]); 82% (active) in experiment [1] (setting [8]); -20.3% in experiment [1] (at 50.0 µM); 24% in experiment [2] (setting [7]); 73% (active) in experiment [2] (setting [8]); -1.2% in experiment [2] (at 50.0 µM). Besides, the growth inhibition in experiment [3] (setting [7]) is 9%; in experiment [3] (setting [8]), 75% (active); in experiment [3] (at 50.0 µM) it was 53.1%; in experiment [4] (setting [7]) it was 9%; in experiment [4] (setting [8]), 33%; in experiment [4] (at 50.0 µM) it was 14.7%. Further, the growth inhibition was 9% in experiment [5] (setting [7]); 59% in experiment [5] (setting [8]); 35.1% in experiment [5] (at 50.0 µM); 21% in experiment [6] (setting [7]); 93% (active) in experiment [6] (setting [8]); -1.85% in experiment [6] (at 50.0 µM).
Take `O=C(O)COc1cc(Br)cc(Br)c1-c1ccccc1`: the growth inhibition is 2% in experiment [1] (setting [7]); 36% in experiment [1] (setting [8]); 65.2% in experiment [1] (at 50.0 µM); 14% in experiment [2] (setting [7]); 70% (active) in experiment [2] (setting [8]); 59.5% in experiment [2] (at 50.0 µM). Moreover, the growth inhibition in experiment [3] (setting [7]) was -10%; in experiment [3] (setting [8]), 39%; in experiment [3] (at 50.0 µM) it was 71.2% (active); in experiment [4] (setting [7]), 2%; in experiment [4] (setting [8]) it was 56%; in experiment [4] (at 50.0 µM), 65%. Also, the growth inhibition in experiment [5] (setting [7]) is -3%; in experiment [5] (setting [8]), 46%; in experiment [5] (at 50.0 µM) it was 29.8%; in experiment [6] (setting [7]), 22%; in experiment [6] (setting [8]), 78% (active); in experiment [6] (at 50.0 µM), 67.7%.
With `C=CCc1cccc(/C=N\N=C(/N)NO)c1O`, the growth inhibition in experiment [1] (setting [7]) is -1%; in experiment [1] (setting [8]), 26%; in experiment [1] (at 50.0 µM), 43.5%; in experiment [2] (setting [7]), 2%; in experiment [2] (setting [8]), 35%; in experiment [2] (at 50.0 µM), 84.5% (active). Moreover, the growth inhibition was 3% in experiment [3] (setting [7]); 59% in experiment [3] (setting [8]); 41.1% in experiment [3] (at 50.0 µM); -6% in experiment [4] (setting [7]); 26% in experiment [4] (setting [8]); 48.6% in experiment [4] (at 50.0 µM). For the same compound, the growth inhibition is -4% in experiment [5] (setting [7]); 8% in experiment [5] (setting [8]); 70% (active) in experiment [5] (at 50.0 µM); -2% in experiment [6] (setting [7]); 42% in experiment [6] (setting [8]); 83.2% (active) in experiment [6] (at 50.0 µM).
With `COc1ccc(/C=C2\CCCc3ccccc3C2=O)cc1`, the growth inhibition was -3% in experiment [1] (setting [7]); 33% in experiment [1] (setting [8]); 60.2% in experiment [1] (at 50.0 µM); 2% in experiment [2] (setting [7]); 86% (active) in experiment [2] (setting [8]); 53.3% in experiment [2] (at 50.0 µM). The growth inhibition in experiment [3] (setting [7]) is 9%; in experiment [3] (setting [8]) it was 86% (active); in experiment [3] (at 50.0 µM), 77.7% (active); in experiment [4] (setting [7]), -12%; in experiment [4] (setting [8]) it was -3%; in experiment [4] (at 50.0 µM) it was 20%. For the same compound, the growth inhibition in experiment [5] (setting [7]) was 64%; in experiment [5] (setting [8]), 90% (active); in experiment [5] (at 50.0 µM), 80.4% (active); in experiment [6] (setting [7]) it was 5%; in experiment [6] (setting [8]), 81% (active); in experiment [6] (at 50.0 µM), 62.2%.
